Test results taken from PubChem BioAssay (EPA / NIEHS).
Records with an inconclusive call do not appear. The source made the active and inactive calls. Rule for the calls: active = hit-call score of the fitted dose curve at least 0.9, where 1 is the maximum; inconclusive = response in the unintended direction; inactive = score below 0.9.

Assays:
Adra2b (gene 24174) = Adra2b (gene 24174) (UniProt P19328); assay: NVS_GPCR_rmAdra2B: NovaScreen (NVS) G Protein-Coupled Receptor Assay for hybird cells Adrenergic, Alpha 2B Receptor (Adra2B) (AID 2283306)
Sequence of Adra2b (gene 24174) (P19328 whole entry, looked up): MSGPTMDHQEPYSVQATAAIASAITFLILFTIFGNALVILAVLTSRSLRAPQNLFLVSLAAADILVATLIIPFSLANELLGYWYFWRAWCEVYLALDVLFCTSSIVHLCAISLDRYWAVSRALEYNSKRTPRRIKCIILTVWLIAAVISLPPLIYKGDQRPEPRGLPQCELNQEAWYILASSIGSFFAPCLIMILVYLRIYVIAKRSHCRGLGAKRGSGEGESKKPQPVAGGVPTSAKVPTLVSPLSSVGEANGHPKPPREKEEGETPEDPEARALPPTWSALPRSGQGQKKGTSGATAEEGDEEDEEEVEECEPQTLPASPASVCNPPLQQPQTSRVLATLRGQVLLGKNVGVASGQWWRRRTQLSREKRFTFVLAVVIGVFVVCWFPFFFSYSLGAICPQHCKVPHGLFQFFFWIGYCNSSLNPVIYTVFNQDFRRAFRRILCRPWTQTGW
In short: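 Radioligand filter-binding assay on membrane proteins from neuroglioma/blastoma hybrid cells (rodent), 1 h after dosing; scintillation counting, loss of signal vs DMSO. Primary screen in duplicate at 25 uM, actives then run in concentration series.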

[1] = target: rat Glutamate Metabotropic Receptor 5 (MGluR5), Grm5 (gene 24418) (UniProt P31424); assay: NVS_GPCR_rmMGluR5: NovaScreen (NVS) G Protein-Coupled Receptor Assay for rat Glutamate Metabotropic Receptor 5 (MGluR5) (AID 2283307)
Sequence of rat Glutamate Metabotropic Receptor 5 (MGluR5), Grm5 (gene 24418) (P31424 whole entry, looked up): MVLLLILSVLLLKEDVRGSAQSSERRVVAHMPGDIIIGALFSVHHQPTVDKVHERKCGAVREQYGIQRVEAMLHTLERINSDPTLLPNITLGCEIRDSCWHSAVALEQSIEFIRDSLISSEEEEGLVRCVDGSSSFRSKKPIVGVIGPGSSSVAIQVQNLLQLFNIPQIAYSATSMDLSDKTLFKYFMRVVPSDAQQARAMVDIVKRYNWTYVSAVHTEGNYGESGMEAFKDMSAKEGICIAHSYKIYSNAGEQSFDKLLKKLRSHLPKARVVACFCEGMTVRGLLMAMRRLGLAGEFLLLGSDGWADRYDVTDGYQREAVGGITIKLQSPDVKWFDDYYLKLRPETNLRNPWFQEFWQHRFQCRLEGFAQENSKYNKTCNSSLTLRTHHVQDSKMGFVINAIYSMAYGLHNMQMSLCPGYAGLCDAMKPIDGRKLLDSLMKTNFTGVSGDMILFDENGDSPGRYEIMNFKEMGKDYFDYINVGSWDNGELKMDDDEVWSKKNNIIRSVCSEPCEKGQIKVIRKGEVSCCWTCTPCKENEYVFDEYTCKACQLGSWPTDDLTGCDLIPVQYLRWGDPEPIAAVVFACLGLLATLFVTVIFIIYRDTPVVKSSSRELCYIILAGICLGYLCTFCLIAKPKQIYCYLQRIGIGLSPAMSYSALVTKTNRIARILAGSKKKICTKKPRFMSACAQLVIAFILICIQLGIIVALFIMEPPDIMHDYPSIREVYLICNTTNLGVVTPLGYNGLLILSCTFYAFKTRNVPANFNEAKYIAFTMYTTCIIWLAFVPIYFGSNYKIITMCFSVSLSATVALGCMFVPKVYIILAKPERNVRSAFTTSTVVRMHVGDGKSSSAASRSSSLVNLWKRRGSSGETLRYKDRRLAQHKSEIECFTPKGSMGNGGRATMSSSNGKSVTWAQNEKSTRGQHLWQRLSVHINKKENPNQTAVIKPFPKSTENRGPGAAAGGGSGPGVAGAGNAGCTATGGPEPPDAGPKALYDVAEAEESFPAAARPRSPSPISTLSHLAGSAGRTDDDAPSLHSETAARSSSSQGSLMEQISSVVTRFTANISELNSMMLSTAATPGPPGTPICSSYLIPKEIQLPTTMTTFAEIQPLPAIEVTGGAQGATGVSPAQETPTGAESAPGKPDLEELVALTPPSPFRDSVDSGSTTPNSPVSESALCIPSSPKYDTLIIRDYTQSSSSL
In short: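 Rat whole-brain membrane preparation; filter-based radioligand binding read by scintillation counting, 1.5 h after dosing. Single-point screen at 25 uM in duplicate; hits over threshold (e.g. 30% inhibition) retested in concentration-response up to 50 uM; loss of signal vs DMSO.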

[2] = target: rat Neurokinin-1 Receptor (NK1), Tacr1 (gene 24807) (UniProt P14600); assay: NVS_GPCR_rNK1: NovaScreen (NVS) G Protein-Coupled Receptor Assay for rat Neurokinin-1 Receptor (NK1) (AID 2283309)
Sequence of rat Neurokinin-1 Receptor (NK1), Tacr1 (gene 24807) (P14600 whole entry, looked up): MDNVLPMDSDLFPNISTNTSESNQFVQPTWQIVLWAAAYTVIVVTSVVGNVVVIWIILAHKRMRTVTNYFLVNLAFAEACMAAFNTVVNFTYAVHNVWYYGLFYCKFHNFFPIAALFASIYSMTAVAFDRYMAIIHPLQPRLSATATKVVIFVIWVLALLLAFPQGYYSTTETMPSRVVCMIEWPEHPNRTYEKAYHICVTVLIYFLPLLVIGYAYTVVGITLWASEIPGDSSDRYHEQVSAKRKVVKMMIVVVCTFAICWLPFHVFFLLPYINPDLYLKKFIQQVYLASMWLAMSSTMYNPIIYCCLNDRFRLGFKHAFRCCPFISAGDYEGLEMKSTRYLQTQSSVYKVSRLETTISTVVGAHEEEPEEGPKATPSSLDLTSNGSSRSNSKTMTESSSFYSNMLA
In short: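 Rat submaxillary gland membranes; radioligand displacement read by filter-based scintillation counting after 1 h. Primary screen in duplicate at 25 uM; actives retested in concentration series; loss of binding fitted versus DMSO.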

[3] = target: rat Neonicotinoid receptor (NNR), Chrna7 (gene 25302) (UniProt Q05941); assay: NVS_LGIC_rNNR_BungSens: NovaScreen (NVS) Ligand-Gated Ion Channel Assay for rat Neonicotinoid receptor (NNR) (AID 2283315)
Sequence of rat Neonicotinoid receptor (NNR), Chrna7 (gene 25302) (Q05941 whole entry, looked up): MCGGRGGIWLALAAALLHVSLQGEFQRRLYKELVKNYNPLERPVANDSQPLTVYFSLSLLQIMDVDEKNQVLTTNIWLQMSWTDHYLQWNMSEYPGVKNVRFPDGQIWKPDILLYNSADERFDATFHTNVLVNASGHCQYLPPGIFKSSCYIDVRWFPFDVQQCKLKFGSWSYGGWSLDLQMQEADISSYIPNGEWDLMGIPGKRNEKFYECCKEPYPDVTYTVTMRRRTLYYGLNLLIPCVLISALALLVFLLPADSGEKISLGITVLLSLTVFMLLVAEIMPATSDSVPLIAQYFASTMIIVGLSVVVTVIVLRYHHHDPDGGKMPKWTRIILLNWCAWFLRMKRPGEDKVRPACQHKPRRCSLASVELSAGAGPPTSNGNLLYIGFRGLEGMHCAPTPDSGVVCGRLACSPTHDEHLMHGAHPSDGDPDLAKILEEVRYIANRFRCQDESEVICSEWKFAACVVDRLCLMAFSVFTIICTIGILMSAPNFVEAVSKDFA
In short: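 Radioligand displacement binding on rat cortical membranes, 2.5 h incubation, filtration and scintillation counting. Loss of specific binding fitted relative to DMSO.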

[4] = target: rat Vasopressin 1 Receptor (V1), Avpr1a (gene 25107) (UniProt P30560); assay: NVS_GPCR_rV1: NovaScreen (NVS) G Protein-Coupled Receptor Assay for rat Vasopressin 1 Receptor (V1) (AID 2283316)
Sequence of rat Vasopressin 1 Receptor (V1), Avpr1a (gene 25107) (P30560 whole entry, looked up): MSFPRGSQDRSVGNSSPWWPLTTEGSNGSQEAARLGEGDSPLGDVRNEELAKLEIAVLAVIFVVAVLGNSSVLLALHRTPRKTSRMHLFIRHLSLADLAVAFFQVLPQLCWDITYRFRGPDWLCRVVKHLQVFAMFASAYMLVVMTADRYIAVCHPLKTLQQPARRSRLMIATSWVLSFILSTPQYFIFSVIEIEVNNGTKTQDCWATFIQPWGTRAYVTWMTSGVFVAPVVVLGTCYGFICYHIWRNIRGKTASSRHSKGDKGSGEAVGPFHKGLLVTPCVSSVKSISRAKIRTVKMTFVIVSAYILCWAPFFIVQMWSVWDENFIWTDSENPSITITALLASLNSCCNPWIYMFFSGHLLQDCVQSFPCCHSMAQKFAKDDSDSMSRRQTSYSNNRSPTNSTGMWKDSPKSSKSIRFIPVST
In short: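 Radioligand binding on rat liver membranes, 1.5 h incubation, filter-based scintillation counting. Single 25 uM screen in duplicate; chemicals meeting threshold (e.g. 30% inhibition) run in concentration-response up to 50 uM.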

[5] = target: Sodium channel protein type 1 subunit alpha (Rattus norvegicus) (UniProt P04774); assay: NVS_IC_rNaCh_site2: NovaScreen (NVS) Ion Channel Assay for rat Sodium Channel, Site 2 (NaCh) (AID 2283322);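 note: hit means loss of radioligand binding signal relative to DMSO so AC50 marks displacement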
In short: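 Membranes: rat forebrain. Format: competitive radioligand displacement, filter separation, scintillation readout, 1 h exposure. Primary screen in duplicate at 25 uM; actives retested in concentration series.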

[6] = target: rat Thyrotropin Releasing Hormone Receptor (TRH), Trhr (gene 25570) (UniProt Q01717); assay: NVS_GPCR_rTRH: NovaScreen (NVS) G Protein-Coupled Receptor Assay for rat Thyrotropin Releasing Hormone Receptor (TRH) (AID 2283329);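 note: hit means lower bound tracer signal versus DMSO baseline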
In short: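 Competitive radioligand binding on rat forebrain membrane preparations, with filtration and scintillation readout after 4 h. Primary testing in duplicate at 25 uM; actives confirmed in concentration-response. DMSO defined baseline.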

[7] = target: Metabotropic glutamate receptor 1 (Rattus norvegicus) (UniProt P23385); assay: NVS_GPCR_rmMGluR1: NovaScreen (NVS) G Protein-Coupled Receptor Assay for rat Glutamate Metabotropic Receptor 1 (MGluR1) (AID 2283305)
Sequence of Metabotropic glutamate receptor 1 (Rattus norvegicus) (P23385 whole entry, looked up): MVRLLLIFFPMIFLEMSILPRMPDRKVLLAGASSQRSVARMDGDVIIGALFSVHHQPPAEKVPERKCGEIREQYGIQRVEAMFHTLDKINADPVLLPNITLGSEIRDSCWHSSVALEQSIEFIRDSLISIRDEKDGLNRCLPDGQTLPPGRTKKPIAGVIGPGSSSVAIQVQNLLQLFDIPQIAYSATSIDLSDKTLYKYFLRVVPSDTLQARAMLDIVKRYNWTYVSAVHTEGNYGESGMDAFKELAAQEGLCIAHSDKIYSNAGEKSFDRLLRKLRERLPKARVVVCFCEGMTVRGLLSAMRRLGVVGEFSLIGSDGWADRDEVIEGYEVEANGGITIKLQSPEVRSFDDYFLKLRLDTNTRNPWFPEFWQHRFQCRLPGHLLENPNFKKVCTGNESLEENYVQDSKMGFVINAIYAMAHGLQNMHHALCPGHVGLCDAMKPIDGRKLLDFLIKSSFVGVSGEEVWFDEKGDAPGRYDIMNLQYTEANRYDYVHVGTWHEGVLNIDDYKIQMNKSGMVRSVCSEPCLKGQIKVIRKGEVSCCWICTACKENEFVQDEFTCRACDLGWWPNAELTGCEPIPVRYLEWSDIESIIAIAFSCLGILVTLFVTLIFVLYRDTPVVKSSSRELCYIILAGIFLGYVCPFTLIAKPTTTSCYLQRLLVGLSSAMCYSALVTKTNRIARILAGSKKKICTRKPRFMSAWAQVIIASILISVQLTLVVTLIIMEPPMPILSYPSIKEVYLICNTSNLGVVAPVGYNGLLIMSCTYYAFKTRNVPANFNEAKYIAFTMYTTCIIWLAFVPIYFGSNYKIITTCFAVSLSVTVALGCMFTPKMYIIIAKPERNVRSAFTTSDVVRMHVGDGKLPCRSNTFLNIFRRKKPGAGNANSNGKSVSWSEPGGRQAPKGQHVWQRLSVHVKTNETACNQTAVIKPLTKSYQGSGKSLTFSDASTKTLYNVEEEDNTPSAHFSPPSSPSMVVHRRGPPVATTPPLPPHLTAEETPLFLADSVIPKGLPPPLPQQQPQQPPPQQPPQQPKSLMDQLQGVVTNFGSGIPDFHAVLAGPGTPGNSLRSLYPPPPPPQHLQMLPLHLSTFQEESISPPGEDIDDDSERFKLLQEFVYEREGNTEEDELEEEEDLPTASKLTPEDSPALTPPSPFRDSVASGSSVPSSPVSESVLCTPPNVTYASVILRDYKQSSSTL
In short: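 Rat cerebellum membrane preparation, radioligand displacement binding read by filter-based scintillation counting 1 hour after dosing. Initial duplicate single-point screen at 25 uM, then concentration-response up to 50 uM; loss of signal versus DMSO baseline scored.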

[8] = target: rat Somatostatin Receptor (SST), Sstr1 (gene 25033) (UniProt P28646); assay: NVS_GPCR_rSST: NovaScreen (NVS) G Protein-Coupled Receptor Assay for rat Somatostatin Receptor (SST) (AID 2283314)
Sequence of rat Somatostatin Receptor (SST), Sstr1 (gene 25033) (P28646 whole entry, looked up): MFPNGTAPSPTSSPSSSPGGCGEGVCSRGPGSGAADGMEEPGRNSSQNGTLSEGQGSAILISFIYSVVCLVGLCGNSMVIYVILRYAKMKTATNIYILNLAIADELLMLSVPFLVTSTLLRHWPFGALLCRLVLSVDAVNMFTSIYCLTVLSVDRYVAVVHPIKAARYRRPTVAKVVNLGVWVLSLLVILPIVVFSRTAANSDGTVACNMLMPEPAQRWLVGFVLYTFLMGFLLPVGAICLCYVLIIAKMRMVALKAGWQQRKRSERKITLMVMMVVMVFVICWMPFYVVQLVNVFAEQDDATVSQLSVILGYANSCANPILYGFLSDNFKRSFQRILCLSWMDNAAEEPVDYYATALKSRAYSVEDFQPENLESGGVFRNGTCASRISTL
In short: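 Rat forebrain membranes; radioligand displacement read by filter-based scintillation counting 1 h after dosing. Primary screen in duplicate at 25 uM. Actives (e.g., 30% inhibition) were rerun as concentration-response to 50 uM max and fitted against DMSO.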

[9] = target: rat Glutamate, AMPA Site (AMPA), Gria1 (gene 50592) (UniProt P19490); assay: NVS_LGIC_rAMPA: NovaScreen (NVS) Ligand-Gated Ion Channel Assay for rat Glutamate, AMPA Site (AMPA) (AID 2283324)
In short: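 Rat forebrain membranes; radioligand binding read 1 h after dosing by filtration and scintillation counting. Duplicate single-point screen at 25 uM, then concentration-response to 50 uM for threshold hits (e.g. 30% inhibition); loss of signal vs DMSO.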

[10] = NVS_IC_rCaDHPRCh_L: NovaScreen (NVS) Ion Channel Assay for rat Calcium Channel, Type L, Dihydropyridine Site (CaDHPRCh_L) (AID 2283320)
In short: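 Radioligand binding to dihydropyridine site on rat cortical membranes, filter-based scintillation counting, 1 h after dosing. Screened in duplicate at 25 uM; actives rerun in concentration-response up to 50 uM. Loss of signal versus DMSO baseline.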

[11] = target: human Peripheral-type Benzodiazepine Receptor (PBR), TSPO (gene 706) (UniProt P30536); assay: NVS_MP_hPBR: NovaScreen (NVS) Membrane Protein Assay for human Peripheral-type Benzodiazepine Receptor (PBR) (AID 2283331);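 note: hits reduce radioligand binding relative to DMSO baseline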
Sequence of human Peripheral-type Benzodiazepine Receptor (PBR), TSPO (gene 706) (P30536 whole entry, looked up): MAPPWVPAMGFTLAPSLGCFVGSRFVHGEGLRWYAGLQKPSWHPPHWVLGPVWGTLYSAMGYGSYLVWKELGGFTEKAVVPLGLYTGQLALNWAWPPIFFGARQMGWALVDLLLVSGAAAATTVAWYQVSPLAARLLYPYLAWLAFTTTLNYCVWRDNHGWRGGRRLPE
In short: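 Human colonic cell membranes were incubated with test chemical for 1 hour; radioligand binding was measured by filter-based scintillation counting. Primary screen ran in duplicate at 25 uM, with actives followed in concentration series; loss of signal versus DMSO baseline.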

[12] = target: rat Neurokinin-3 Receptor (NK3), Tacr3 (gene 24808) (UniProt P16177); assay: NVS_GPCR_rNK3: NovaScreen (NVS) G Protein-Coupled Receptor Assay for rat Neurokinin-3 Receptor (NK3) (AID 2283310)
In short: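 Rat cortical membranes; radioligand binding with filtration and scintillation counting, 2 h after dosing. Primary screen in duplicate at 25 uM, then concentration-response up to 50 uM; loss of binding signal relative to DMSO.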

[13] = target: rat Gamma-Aminobutyric Acid Type A Receptor, Non-Selective (GABAR-NonSelective), Gabra1 (gene 29705) (UniProt P62813); assay: NVS_LGIC_rGABAR_NonSelective: NovaScreen (NVS) Ligand-Gated Ion Channel Assay for rat Gamma-Aminobutyric Acid Type A Receptor, Non-Selective (GABAR-NonSelective) (AID 2283326)
In short: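 Radioligand displacement on rat whole-brain extract, 1 h, filter scintillation readout; signal loss fitted versus DMSO. Primary screen in duplicate at 25 uM; hits (e.g. ≥30% inhibition) retested in concentration-response up to 50 uM.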

[14] = target: rat Glutamate, NMDA Agonist Site (GluNMDA), Grin1 (gene 24408) (UniProt P35439); assay: NVS_LGIC_rGluNMDA_Agonist: NovaScreen (NVS) Ligand-Gated Ion Channel Assay for rat Glutamate, NMDA Agonist Site (GluNMDA) (AID 2283327)
In short: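 Rat forebrain membranes, radioligand binding in the agonist-site protocol; 1 h after dosing; filter-based scintillation counting. Single-concentration duplicate screen at 25 uM, then concentration-response up to 50 uM for actives; gain-of-signal vs DMSO.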

[15] = target: human Serotonin, 5-Hydroxytryptamine Receptor 3 (5HT3), HTR3A (gene 3359) (UniProt P46098); assay: NVS_LGIC_h5HT3: NovaScreen (NVS) Ligand-Gated Ion Channel Assay for human Serotonin, 5-Hydroxytryptamine Receptor 3 (5HT3) (AID 2283325)
In short: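 Radioligand displacement binding to human 5-HT3 from HEK293 membranes, read by filter-based scintillation counting after 1 h. Screen at 25 uM in duplicate; chemicals passing threshold were retested in concentration-response up to 50 uM.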

Cc1occc1C(=O)Nc1ccc(C(=O)N2CCC(F)(F)/C(=C\C(=O)N3CCC(N4CCCCC4)CC3)c3ccccc32)cc1
AC50 (Adra2b (gene 24174)): 1.25 µM (active)
outcome [1]: inactive
AC50 [2]: 11.7 µM (active)
AC50 [3]: 4.14 µM (active)
outcome [4]: inactive
AC50 [5]: 4.89 µM (active)
outcome [6]: inactive

O=CCCCC=O
outcome [1]: inactive

c1ccc(C[n+]2cccc3ccccc32)cc1
AC50 (Adra2b (gene 24174)): 12.2 µM (active)
outcome [2]: inactive
AC50 [3]: 25 µM (active)
AC50 [5]: 10.7 µM (active)

CC(C)(C)c1csc(-c2cc3cc(OCc4ccccc4CC(=O)O)ccc3o2)n1
outcome [2]: inactive
outcome [3]: inactive

O=c1[nH]sc2ccccc12
AC50 [7]: 35.9 µM (active)
AC50 (Adra2b (gene 24174)): 37.4 µM (active)
outcome [8]: inactive
outcome [9]: inactive

NCc1cccc(C2CCN(C(=O)c3ccc(C#Cc4ccccc4F)o3)CC2)c1
AC50 (Adra2b (gene 24174)): 13.3 µM (active)
AC50 [8]: 15 µM (active)
outcome [4]: inactive
AC50 [10]: 21.1 µM (active)
AC50 [5]: 2.68 µM (active)
AC50 [11]: 2.7 µM (active)

COc1ccc2cc(S(=O)(=O)N[C@H](CC(=O)N[C@H](Cc3ccc(CN4[C@H](C)CCC[C@@H]4C)cc3)C(=O)N(C)C(C)C)c3ccc4c(c3)OCO4)ccc2c1
AC50 (Adra2b (gene 24174)): 11.1 µM (active)
AC50 [2]: 11.4 µM (active)
AC50 [12]: 8.07 µM (active)
AC50 [8]: 5.07 µM (active)
outcome [3]: inactive
outcome [4]: inactive
AC50 [10]: 21.5 µM (active)
AC50 [5]: 5.03 µM (active)
AC50 [13]: 11.2 µM (active)

CC[C@H](NC(=O)c1cc(F)ccc1NS(=O)(=O)c1cccc2cccnc12)c1ccccc1
outcome [2]: inactive
outcome [5]: inactive
AC50 [11]: 0.246 µM (active)

COc1cc(C(=O)NC2CCN(C)CC2)ccc1Nc1ncc2c(n1)N(C1CCCC1)CC(F)(F)C(=O)N2C
AC50 (Adra2b (gene 24174)): 18.8 µM (active)
AC50 [2]: 13.9 µM (active)
outcome [3]: inactive
AC50 [5]: 2.03 µM (active)
AC50 [14]: 11.5 µM (active)
outcome [6]: inactive
outcome [11]: inactive

CCOC(=O)O[C@H](C)OC(=O)c1ccc2c(c1)cc(C(=O)NC1CCN(C(C)C)CC1)n2Cc1cc(-c2ccc(Cl)s2)on1
AC50 [7]: 17 µM (active)
AC50 (Adra2b (gene 24174)): 15.4 µM (active)
AC50 [2]: 32.1 µM (active)
AC50 [8]: 14.9 µM (active)
AC50 [10]: 9.36 µM (active)
AC50 [5]: 9.62 µM (active)
outcome [15]: inactive
